Reference: the supplement of paper PMC8975748
Where a name gives a salt, the structure may show the parent alone.

test system: Saccharomyces cerevisiae BY4741 SeMeCo community; assay: z-score of subpopulation abundance vs DMSO median, subpopulation auxotrophic for HU; higher = larger share of this subpopulation than in DMSO controls; details: 10 µM; 24 h; SM minimal medium; subpopulation (auxotrophy): HU
Experimental: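 Fluorescent four-plasmid SeMeCo (self-establishing metabolically cooperating S. cerevisiae BY4741 community; plasmids pH-mRuby2, pL-mWasabi, pU-eCFP, pM-TagRFP657) was grown 24 h in minimal SM medium with each Selleck FDA-approved drug at 10 µM in 384-well plates. Cells were fixed and imaged by high-content confocal microscopy. For each auxotrophic subpopulation (and the prototroph), a z-score gives the deviation from the DMSO vehicle-control population median.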

SMILES | z-score of subpopulation abundance
CNCC[C@@H](Oc1ccccc1C)c1ccccc1 [Atomoxetine HCl] | -0.99
C[C@@H](O)[C@H]1C(=O)N2C(C(=O)O)=C(S[C@@H]3CN[C@H](C(=O)Nc4cccc(C(=O)O)c4)C3)[C@H](C)[C@H]12 [Ertapenem sodium] | -0.53
Cc1cc(C)nc(O)n1.O=C(Nc1ccc([N+](=O)[O-])cc1)Nc1ccc([N+](=O)[O-])cc1 [Nicarbazin] | -0.22
Nc1ccc(S(=O)(=O)Nc2ncccn2)cc1 [Sulfadiazine] | -0.2
CC1(C)S[C@@H]2[C@H](NC(=O)Cc3ccccc3)C(=O)N2[C@H]1C(=O)O.CCN(CC)CCOC(=O)c1ccc(N)cc1 [Penicillin G Procaine] | 0.54
Oc1c(Cl)cc(Cl)c(Cl)c1Cc1c(O)c(Cl)cc(Cl)c1Cl [Hexachlorophene] | 4.22
CN[C@H]1C(=O)N[C@@H]2Cc3ccc(cc3)Oc3cc4cc(c3O[C@@H]3O[C@H](C(=O)O)[C@@H](O)[C@H](O)[C@H]3NC(=O)CCCCCCCCC(C)C)Oc3ccc(cc3Cl)[C@@H](O)[C@@H]3NC(=O)[C@H](NC(=O)[C@@H]4NC(=O)[C@@H](NC2=O)c2cc(cc(O)c2Cl)Oc2cc1ccc2O)c1ccc(O)c(c1)-c1c(O[C@H]2O[C@H](CO)[C@@H](O)[C@H](O)[C@@H]2O)cc(O)cc1[C@@H](C(=O)NCCCN(C)C)NC3=O [Dalbavancin] | 3.63
CCOc1cc(NC(C)=O)ccc1C(=O)OC [Ethopabate] | -0.22
Cc1cc(O)cc(C)c1Cl [Chloroxylenol] | 1.05
Fc1ccc(C(c2ccc(F)cc2)N2CCN(C/C=C/c3ccccc3)CC2)cc1 [Flunarizine 2HCl] | 0.97
CC[C@H]1OC(=O)[C@H](C)[C@@H](O[C@H]2C[C@@](C)(OC)[C@@H](O)[C@H](C)O2)[C@H](C)[C@@H](O[C@@H]2O[C@H](C)C[C@H](N(C)C)[C@H]2O)[C@](C)(O)C[C@@H](C)CN(C)[C@H](C)[C@@H](O)[C@]1(C)O [Azithromycin Dihydrate] | -0.53
CC(N)C12CC3CC(CC(C3)C1)C2 (stereo not given) [Rimantadine] | 1.15
Cc1c[nH]c(=O)[nH]c1=O [Thymine] | 0.14
O=C(O)CCC(=O)OC[C@@H](NC(=O)C(Cl)Cl)[C@H](O)c1ccc([N+](=O)[O-])cc1 [Chloramphenicol sodium succinate] | -1.04
CC(=O)OCC[N+](C)(C)C [Acetylcholine iodide] | -0.12
CCOC(=O)C1=C(COCCN)NC(C)=C(C(=O)OC)[C@@H]1c1ccccc1Cl [Levamlodipine] | -6.75
COc1ccc(C(C)=O)c(O)c1 [Paeonol] | 0.44
CN[C@@H]1[C@H](O)[C@H](NC)[C@H]2O[C@@]3(O)C(=O)C[C@@H](C)O[C@H]3O[C@@H]2[C@H]1O [Spectinomycin 2HCl] | 0.25
Clc1ccc(COC(Cn2ccnc2)c2ccc(Cl)cc2Cl)c(Cl)c1 (stereo not given) [Miconazole Nitrate] | 15.7
O=C(c1ccc(OCCN2CCCCC2)cc1)c1c(-c2ccc(O)cc2)sc2cc(O)ccc12 [Raloxifene HCl] | -1.43

SMILES | z-score of subpopulation abundance
C#CCN[C@@H]1CCc2ccccc21 [Rasagiline Mesylate] | -0.74
CCN(CC)CCOc1ccc2c(c1)C(=O)c1cc(OCCN(CC)CC)ccc1-2 [Tilorone dihydrochloride] | 0.05
COc1cccc2c1C(=O)c1c(O)c3c(c(O)c1C2=O)C[C@@](O)(C(=O)CO)C[C@@H]3O[C@H]1C[C@H](N)[C@H](O[C@@H]2CCCCO2)[C@H](C)O1 [Pirarubicin] | 4
C[N+]1(C)CCC(=C(c2ccccc2)c2ccccc2)CC1 [Diphemanil Methylsulfate] | -0.13
Cc1ccc(-c2ncc(Cl)cc2-c2ccc(S(C)(=O)=O)cc2)cn1 [Etoricoxib] | -0.51
Oc1c(Cl)cc(Cl)c2cccnc12 [Chloroxine] | 12.7
CC(=O)OCC(COC(C)=O)OC(C)=O [Triacetin] | 0.55
CN1CCCN=C1/C=C/c1cccs1 [Pyrantel Pamoate] | 0.04
Nc1nnc(-c2cccc(Cl)c2Cl)c(N)n1 [Lamotrigine] | -0.39
CCCN1CCCC[C@H]1C(=O)Nc1c(C)cccc1C [Ropivacaine HCl] | -0.21
O=C(c1ccccc1)c1ccc2n1CCC2C(=O)O (stereo not given) [Ketorolac] | -1.29
CC[C@H]1OC(=O)[C@H](C)[C@@H](O[C@H]2C[C@@](C)(OC)[C@@H](O)[C@H](C)O2)[C@H](C)[C@@H](O[C@@H]2O[C@H](C)C[C@H](N(C)C)[C@H]2O)[C@](C)(O)C[C@@H](C)CN(C)[C@H](C)[C@@H](O)[C@]1(C)O [Azithromycin] | 0.02
Cc1ccsc1/C=C/C1=NCCCN1C [Morantel tartrate] | 0.3
COC(=O)Nc1nc2cc(C(=O)c3ccccc3)ccc2[nH]1 [Mebendazole] | 1.39
CC/C(=C(\c1ccccc1)c1ccc(OCCN(C)C)cc1)c1ccccc1 [Tamoxifen] | 1.39
O=C(O)c1cc(-c2ccc(F)cc2F)ccc1O [Diflunisal] | -2.05
NC(=N\CCCCCC/N=C(N)/N=C(\N)Nc1ccc(Cl)cc1)/N=C(\N)Nc1ccc(Cl)cc1 [Chlorhexidine diacetate] | -0.08
CCCCc1oc2ccccc2c1C(=O)c1cc(I)c(OCCN(CC)CC)c(I)c1 [Amiodarone HCl] | 4.02
N#Cc1ccc(Oc2ccc3c(c2)COB3O)cc1 [Crisaborole (AN2728)] | 3.15
O=C1NCC2(CCN(CCc3ccccc3)CC2)O1 [Fenspiride HCl] | -0.8
